Laboratory results taken from PubChem BioAssay (Tox21).
Inconclusive results are not listed. Entries that show only a call come without a potency. The source made the active and inactive calls. Calls follow the shape of the full dose curve.

Assay: qHTS assay to identify small molecule agonists of the endoplasmic reticulum stress response signaling pathway - cell viability counter screen (AID 1159517); also: nearly all actives have a fitted effect of over 50% in size
Settings: ESRE-bla HeLa viability, CellTiter-Glo luminescence, 5 h; series mostly up to 61 µM
Source text: U.S. Tox21 Program National Center for Advancing Translational Sciences [NCATS] NIH Chemical Genomics Center [NCGC] U.S. Environmental Protection Agency [EPA] National Institutes of Environmental Health Sciences [NIEHS] National Toxicology Program [NTP] U.S. Food and Drug Administration [FDA] Tox21 Assay Overview: Endoplasmic Reticulum (ER) plays an important role in cellular signaling, protein folding/maturation, stress response, lipid biosynthesis, calcium storage and release etc. Under stress conditions, proteins in ER misfold or unfold, and leading to the expression of ER stress responsive genes. ER stress has been associated with a variety of pathophysiological conditions such as cancer, inflammation, neurodegenerative diseases, diabetes, ischemic heart disease etc. To identify the compounds that induce ER stress response, an ER stress reporter cell line, CellSensor ESRE-bla HeLa (Life Technologies, Carlsbad, CA) containing a beta-lactamase reporter gene under control of the Endoplasmic reticulum Stress Response Element (ESRE) was used to screen Tox21 10K compound library. The cytotoxicity of the Tox21 compound library against the ESRE-bla HeLa cell line was tested in parallel by measuring cell viability using the CellTiter-Glo assay in the same wells.
Tox21 Assay Protocol Summary: ESRE-bla HeLa cells were dispensed at 1,500 cells/6 uL of assay medium per well into black wall/clear-bottom 1536-well plates using a Multidrop Combi (ThermoFisher Scientific, Waltham, MA) dispenser. After the assay plates were incubated at 37 C and 5% CO2 for an overnight, 23 nL of compounds dissolved in DMSO, positive controls or DMSO only was transferred to the assay plate by a Pintool station (Kalypsys, San Diego, CA). The assay plates were incubated at 37 C and 5% CO2 for 5 hr. One uL of LiveBLAzer B/G FRET substrate (Life Technologies) was added using a FRD (Flying Reagent Dispenser, Aurora Discovery, San Diego, CA) and the plates were incubated at room temperature for 2 hr. Fluorescence intensity (405 nm excitation, 460 nm and 530 nm emissions) was measured using an Envision plate reader (PerkinElmer, Shelton, CT). For cytotoxicity, 4 ul/well of CellTiter-Glo reagent was added into the assay plates using an FRD. After 30 min incubation at room temperature, the luminescence intensity was measured using a ViewLux plate reader (PerkinElmer).

| SMILES | Potency |
| --- | --- |
| Cc1ccc(N)c(C)c1 | inactive |
| Cc1nnc(-c2ccccc2)c(=O)n1N | inactive |
| CCCBr | inactive |
| c1ccc2c(c1)sc1ccccc12 | inactive |
| C=CC(=O)NC(C)(C)CC(C)=O | inactive |
| CCCCCCCCCCCCCCCl | inactive |
| O=C(NC(=O)c1cc(F)c(F)cc1Cl)Nc1cc(F)ccc1N1CCC(C(=O)O)CC1 | inactive |
| C[C@]12CC[C@H]3[C@@H](CCC4=CC(=O)CC[C@@H]43)[C@@H]1CC[C@@H]2OC(=O)CCc1ccccc1 | inactive |
| Nc1cccc2ccccc12 | inactive |
| C1CCNCC1 | inactive |
| CC(C)CCON=O | inactive |
| CCOC(=O)NC(O)C(Cl)(Cl)Cl (stereo not given) | inactive |
| CCCCC(CC)CO[N+](=O)[O-] (stereo not given) | inactive |
| CC(C)(C)OOC(C)(C)CCC(C)(C)OOC(C)(C)C | inactive |
| CCCC(C)(COC(N)=O)COC(=O)NC(C)C (stereo not given) | inactive |
| NNCCO | inactive |
| Cc1ccc2c(C)cccc2c1 | inactive |
| CCc1cnc(C2=NC(C)(C(C)C)C(=O)N2)c(C(=O)O)c1 (stereo not given) | inactive |
| C[C@@H]1C[C@@H]([C@H](O)CC2CC(=O)NC(=O)C2)C(=O)[C@@H](C)C1 | inactive |
| Clc1ccccc1 | inactive |

| SMILES | Potency |
| --- | --- |
| CCCCC#N | inactive |
| CCC[N+](CCC)(CCC)CCC | inactive |
| C[N+](C)(C)CCOC(=O)C(O)(c1ccccc1)c1ccccc1 | inactive |
| CCCCC1C(=O)NC(=O)N(C2CCCCC2)C1=O (stereo not given) | inactive |
| CCC(C)(C)O | inactive |
| CN(C)C(=O)Nc1cccc(OC(=O)NC(C)(C)C)c1 | inactive |
| CC(C)(C)NCC(O)c1ccccc1Cl (stereo not given) | inactive |
| Clc1ccc2ccccc2c1 | inactive |
| CCNC(=O)NC(=O)/C(C#N)=N/OC | inactive |
| NC(=S)c1c(Cl)cccc1Cl | inactive |
| C[Si](Cn1cncn1)(c1ccc(F)cc1)c1ccc(F)cc1 | inactive |
| O=[N+]([O-])O[C@H]1CO[C@H]2[C@@H]1OC[C@H]2O[N+](=O)[O-] | inactive |
| Cc1ccccc1 | inactive |
| CCc1ccccc1N | inactive |
| FC(F)OC(F)(F)C(F)Cl (stereo not given) | inactive |
| CCOC(=O)c1cn2nc(OP(=S)(OCC)OCC)cc2nc1C | inactive |
| CC(C)C1(C)N=C(c2ncccc2C(=O)O)NC1=O (stereo not given) | inactive |
| CN1C[C@H](C(=O)N[C@]2(C)O[C@@]3(O)[C@@H]4CCCN4C(=O)[C@H](Cc4ccccc4)N3C2=O)C=C2c3cccc4[nH]cc(c34)C[C@H]21 | inactive |
| CCCCNC(=O)OCC#CI | inactive |
| CC(O)CN1CCN(CC(=O)[O-])CCN(CC(=O)[O-])CCN(CC(=O)[O-])CC1.[Gd+3] (stereo not given) | inactive |
